High-throughput results from PubChem.
The list is not random: actives were taken first. Their share in the collection is about 7.3%.
NPC1 prom act = qHTS Assay for NPC1 Promoter Activators; 320,000 tested, 2.4% active; AID 485313, 2010; Huh7 NPC1 promoter luciferase reporter, 24 h; Potency, µM (top dose mostly 9.22 µM), inactives show top-dose activation, hits mostly activators; note: % of control where 0% means no effect; nearly all actives have a fitted effect of over 60% in size
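Compounds in DMSO were transferred onto Huh7 NPC1-luciferase reporter cells pre-incubated 2 h; after 24 h at 37 °C, Amplite reagent was dispensed and luminescence recorded 10 min later.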
SMN2 splice up = qHTS Assay for Enhancers of SMN2 Splice Variant Expression | HEK293 SMN2-luciferase splicing reporter, luminescence, 30-36 h | Potency, µM (top dose mostly 46.1 µM), inactives show top-dose activity change, positive = activation, actives largely listed as activators | 210,000 tested, 2.8% active; note: % of control where 0% means no effect; nearly all actives have a fitted effect of over 55% in size
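qHTS luciferase splicing reporter: luminescence rises when SMN2 exon 7 is included in transfected HEK293 cells. Compound exposure lasted 30-36 h at 37C, with 4.5 mM final sodium butyrate as control, followed by a ONE-Glo read.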
ELG1 genotoxic = qHTS screen for small molecules that induce genotoxicity in human embryonic kidney (HEK293T) cells expressing luciferase-tagged ELG1; HEK293T ELG1-luciferase reporter, luminescence, 16 h; Potency, µM (highest dose often 46 µM), for inactives: at the top dose activity change, positive = activation, most hits filed as activators; 330,000 tested, 1.3% active; AID 504466, 2011; note: % of control where 0% means no effect; nearly all actives have a fitted effect of over 60% in size
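After overnight (16 hr) compound treatment at 37 °C, ELG1-luciferase HEK293T cells were lysed with ONE-Glo; luminescence quantified 30 min later at room temperature.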
FLuc counter = qHTS profiling assay for firefly luciferase inhibitor/activator using purifed enzyme and Km concentrations of substrates (counterscreen for miR-21 project). 360,000 tested, 6.9% active. Luciferin 4-monooxygenase (Photinus pyralis), P08659. Potency, µM (titrated, usually from 57.5 µM), for inactives: top-dose activity change, negative = inhibition, most hits filed as inhibitors. AID 588342, 2011. purified FLuc, Km substrates, luminescence inhibition;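 note: plate controls were vehicle for no effect and reference inhibitor for full effect; nearly all actives have a fitted effect of over 55% in size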
Target sequence (P08659 whole entry, looked up): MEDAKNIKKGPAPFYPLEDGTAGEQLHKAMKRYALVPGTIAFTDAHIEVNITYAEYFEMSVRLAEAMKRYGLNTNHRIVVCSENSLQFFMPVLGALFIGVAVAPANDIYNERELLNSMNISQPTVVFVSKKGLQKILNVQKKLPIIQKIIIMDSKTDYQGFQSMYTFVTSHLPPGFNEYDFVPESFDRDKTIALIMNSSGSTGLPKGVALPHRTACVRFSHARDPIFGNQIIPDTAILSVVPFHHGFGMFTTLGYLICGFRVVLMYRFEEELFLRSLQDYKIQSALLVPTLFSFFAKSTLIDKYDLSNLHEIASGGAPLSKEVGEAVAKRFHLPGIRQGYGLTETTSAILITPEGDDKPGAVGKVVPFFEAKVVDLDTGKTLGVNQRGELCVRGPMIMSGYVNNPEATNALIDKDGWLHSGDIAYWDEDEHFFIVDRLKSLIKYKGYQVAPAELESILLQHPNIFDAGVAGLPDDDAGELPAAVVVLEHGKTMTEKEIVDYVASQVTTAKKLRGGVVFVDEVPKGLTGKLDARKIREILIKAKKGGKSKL
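Purified P. pyralis luciferase (10nM final) with 10uM D-luciferin and 10uM ATP (Km levels) in 50mM Tris acetate pH 7.5, 10mM Mg acetate, 0.01% Tween-20, 0.05% BSA; qHTS 6-point titration, ~60 µM downward; luminescence read.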
uPA surface inh = qHTS for Inhibitors of Cell Surface uPA Generation; Potency, µM (top dose mostly 38.3 µM), for inactives: at the top dose activity change, negative = inhibition, hits mostly inhibitors; 330,000 tested, 0.31% active; cell surface uPA generation assay, qHTS; AID 540303, 2011; active = well fitted inhibition curve with a large enough effect; inconclusive = small, poorly fitted or top-dose-only effect; inactive = no such curve, though single readings can be large or run the other way; tested in mouse RAW 264.7 cells; note: % is set by controls: 0 for no effect and ±100 for the full control effect; nearly all actives have a fitted effect of over 55% in size
Rab9 prom act = qHTS Assay for Rab9 Promoter Activators; AID 485297, 2010; Potency, µM (highest dose often 9.22 µM), inactives show at the top dose activation, negative = inhibition, hits mostly activators; Huh7 Rab9 promoter-luciferase reporter, luminescence, 24 h; 320,000 tested, 2.8% active; note: % of control where 0% means no effect; nearly all actives have a fitted effect of over 60% in size
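Cells were plated at 1500 per well in reduced-serum medium with 10% FBS and left 2 h. Compound in DMSO was then added for 24 h at 37 °C. Reporter signal was read by luminescence after 10 min with luciferase detection reagent.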
* hit, by the source's call; ? = inconclusive; . = not tested or not shown; [ ] = dose if it differs, or a comment. Unless noted, calls come from the whole dose curve; as a rule, active = well fitted curve in the direction sought with a large enough effect; inconclusive = small, poorly fitted or top-dose-only effect, or another doubt; inactive = no such curve, though single readings can be large; an effect the other way counts as inactive or inconclusive. Potency is the fitted concentration of half-maximal effect.

SMILES	NPC1 prom act	SMN2 splice up	ELG1 genotoxic	FLuc counter	uPA surface inh	Rab9 prom act
COc1ccc(CCNC(=O)CSc2ncc3c(n2)-c2cc(Cl)ccc2N(Cc2ccccc2)S3(=O)=O)cc1OC	.	.	.	-4%	.	.
CCN(CC)C(=O)c1cccc(-c2ccc(OC)cc2)c1	9%	6%	?	?	-2%	11%
COc1ncccc1-c1nnn(-c2ccc(C)cc2)n1	3.2µM*	.	9.2µM*	4.3µM*	?	3.2µM*
Cc1ccnc(N(C(=O)c2cccs2)C(=O)c2cccs2)c1	2.5µM*	13µM*	2.1µM*	19µM*	-14%	3.5µM*
O=C(O)c1ccc(-c2nc(-c3ccccc3Cl)cs2)cc1	?	18µM*	?	17µM*	2%	?
CCc1nnc(NC(=O)CSc2ccc(-c3ccc(-n4cccn4)cc3)nn2)s1	?	.	5.8µM*	1.2µM*	-1%	2.5µM*
COc1ccc(-n2c(SCc3cn4c(C)cccc4n3)nc3ccccc3c2=O)cc1OC	-5%	-9%	-7%	-5%	-18%	12%
COc1ccc2nc(N3C(=O)C(O)=C(C(=O)c4ccco4)C3c3ccc(C)o3)sc2c1 (centres undefined)	-3%	.	2%	?	2%	-5%
Cc1cc(C(=O)Nc2ccc(N3CCOCC3)c(Cl)c2)c(C)o1	?	.	?	6.7µM*	?	2.8µM*
COc1ccc(/C=C/C(=O)O)cc1	.	.	-1%	.	-3%	.
COc1ccc(NC(=O)Cn2c(=O)n(Cc3ccco3)c(=O)c3sc4ccccc4c32)cc1OC	.	-1%	.	-1%	.	.
CCN(CC)S(=O)(=O)c1ccc(C(=O)NC2=NCCS2)cc1	-1%	.	1%	1%	3%	2%
Cc1nc(-c2ccc(S(=O)(=O)NCc3ccccn3)s2)cs1	-3%	.	-3%	1%	5%	5%
Cc1cc(NCc2ccccc2)n2ncc(-c3ccccc3)c2n1	1.6µM*	.	4.1µM*	2.4µM*	-5%	0.89µM*
COc1cccc(NC(=O)Nc2cccn(Cc3ccc(C)cc3)c2=O)c1	-8%	.	-7%	?	9%	-32%
Cc1cccc(NC(=O)c2cnc3sccn3c2=O)c1C	?	5.6µM*	4.1µM*	2.7µM*	.	1.1µM*
CC(C)CCN1C(=O)c2ccc(C(=O)N3CCCCC3)cc2C1=O	2%	.	1%	-5%	-2%	-1%
O=C(Nc1ccc(CN2CCS(=O)(=O)CC2)cc1)c1ccccc1	-1%	.	0%	-10%	2%	0%
O=C(/C=C\c1ccco1)Nc1nc(-c2ccccc2)cs1	13%	?	3%	12µM*	3%	?
COc1ccc2c(C)c(CCC(=O)NCCc3ccc(Cl)cc3)c(=O)oc2c1	.	-14%	.	-16%	.	.
Cc1noc(-c2ccc(-c3noc(-c4ccc(Cl)cc4)n3)cc2)n1	.	.	.	0%	.	.
c1ccc(CSCc2cn3ccccc3n2)cc1	2.8µM*	16µM*	?	17µM*	-2%	1.1µM*
O=C(Nc1cccc(C(=O)O)c1)Nc1ccc2c(c1)OCO2	?	.	-21%	0.11µM*	-6%	?
CC(=O)NC(=S)Nc1ccc(NC(=O)COc2ccc(Cl)cc2Cl)cc1	8%	-13%	-1%	-6%	0%	-7%
CC1CCc2c(sc(/N=C/c3cccnc3)c2C(N)=O)C1 (centres undefined)	8%	.	17%	24µM*	2%	2%
SMILES	NPC1 prom act	SMN2 splice up	ELG1 genotoxic	FLuc counter	uPA surface inh	Rab9 prom act
Cc1ccc2nc(NC(=O)c3ccc4ncsc4c3)sc2c1	1.6µM*	7.1µM*	2.9µM*	0.95µM*	?	1.3µM*
CC(/C=N/Nc1ccc2nncn2n1)=C\c1ccccc1	2%	.	5%	15µM*	-2%	12%
CCOc1cc(Cl)c(S(=O)(=O)NCCCN2CCOCC2)cc1Cl	-1%	.	-1%	3%	-1%	-7%
O=C(NNC(=O)c1ccccc1O)c1cc2ccccc2o1	4.5µM*	.	?	27µM*	-3%	?
Cc1[nH]c2ccccc2c1C1=NNC(=Nc2ccc(F)cc2)SC1	0%	-38%	-13%	-5%	?	-3%
O=C(Nc1ccc(N2CCN(c3ccc(C(F)(F)F)cn3)CC2)nc1)c1cccs1	1%	.	?	-4%	1%	-8%
O=C(COc1ccc(F)cc1)Nc1ccc(C(=O)OCc2cc(=O)n3nc(C4CC4)sc3n2)cc1	.	.	.	-3%	.	.
Cc1ccc(OCC(=O)N2CCCc3ccccc32)cc1	10%	2%	2%	?	3%	13%
Cc1cc(/C=C(\C#N)C(=O)NCC2CCCO2)c(C)n1-c1ccc(Cl)cc1 (centres undefined)	?	.	1%	4.3µM*	.	3.5µM*
O=C(Nc1ccc(Cl)cc1Cl)c1n[nH]c(Cn2cncn2)n1	16%	18%	?	4.3µM*	-8%	17%
COC(=O)c1cc(NC(=O)CSc2ncn[nH]2)ccc1Cl	-2%	.	-2%	0%	3%	6%
COc1cccc(C2=NOC(C(=O)N3CCOCC3)C2)c1 (centres undefined)	3.5µM*	8%	?	19µM*	.	?
Cc1ccc2oc(C(=O)Nc3sc4c(c3C(=O)NCc3ccccc3)CCCC4)cc(=O)c2c1	.	2%	.	1%	.	.
CSc1ccc(CCNC(=O)c2cc3n(n2)CCCN(Cc2ccc(C)cc2)C3=O)cc1	.	.	.	-4%	.	.
Oc1ccc(Br)cc1-c1cc(-c2ccccc2F)[nH]n1	-5%	?	0%	-2%[2.3 µM]	0%	-1%
Cc1cc([N+](=O)[O-])nn1Cc1ccc(C(=O)N/N=C/c2ccc(N(C)C)cc2)cc1	-4%	.	4%	9.5µM*	-6%	-6%
COc1ccccc1CCNC(=O)c1nc(-c2cccs2)no1	?	?	?	17µM*	-10%	?
CCOc1ccc(-c2cc(C(=O)N3CCN(c4cc(Cl)ccc4C)CC3)c3ccccc3n2)cc1	.	.	.	9.5µM*	.	.
Cc1ccc(C)c(NC(=O)CCN2CCCC(C)C2)c1 (centres undefined)	0%	.	3%	0%	6%	-3%
Cc1ccc(N=Nc2c(=O)[nH]n3c(=O)cc(C)[nH]c23)cc1	6%	-37%	?	15µM*	-4%	7%
